High-throughput results from PubChem.
KLK7 zymogen act = proKLK7 zymogen activators, primary screen, biochemical, fluorescence intensity; AID 652039, 2013; purified proKLK7, EDANS-DABCYL substrate fluorescence; 100% is mature enzyme control, 0% vehicle; activation, % at 7 µM; Kallikrein-7 (Homo sapiens), P49862; 0.9% of 370,000 active;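 active = activation above the mean of all tested compounds plus 3 SD, computed per campaign excluding outliers beyond control limits, cut at about 13% in these data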
Target sequence (P49862 whole entry, looked up): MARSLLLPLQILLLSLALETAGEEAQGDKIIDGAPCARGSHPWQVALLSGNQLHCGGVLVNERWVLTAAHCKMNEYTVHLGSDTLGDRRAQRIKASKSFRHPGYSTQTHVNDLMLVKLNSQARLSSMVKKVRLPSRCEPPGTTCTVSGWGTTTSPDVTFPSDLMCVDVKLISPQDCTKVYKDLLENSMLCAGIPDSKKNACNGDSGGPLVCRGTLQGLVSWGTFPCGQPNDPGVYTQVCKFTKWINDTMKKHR
MsrA inh = bovine MsrA enzyme inhibitors, primary screen, biochemical, absorbance, HTS | purified bovine MsrA, absorbance read-out | inhibition, % at 15.5 µM | 0.75% of 360,000 active | AID 651718, 2012; in the data active = inhibition above about 4.5%;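 note: 0% = vehicle wells with enzyme and 100% = reference inhibitor wells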
SMARCA2 act = SMARCA2 (BRM) function activators, primary screen, cell-based, luminescence, high throughput | MG213 cells, MMTV-luciferase reporter, dexamethasone, overnight | 1% of 370,000 active | activation, % at 9.1 µM; in the data active = activation above about 7.8%;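 note: 0% = vehicle wells and 100% = reference activator wells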
bovine MsrA act = bovine MsrA enzyme activators, primary screen, biochemical, absorbance, HTS; activation, % at 10.6 µM; 0.3% of 360,000 active; purified bovine MsrA, absorbance read-out; in the data active = activation above about 7.5%;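 note: 0% = vehicle and 100% = reference activator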
SMARCA2 act conf = SMARCA2 (BRM) function activators, confirmation, cell-based, luminescence, triplicate | shares compounds with SMARCA2 act | MG213 cells, MMTV-luciferase with dexamethasone, overnight; MG213 cells expressing E1A, Rb sequestered; DMSO wells 0%, reference activator 100% | activation, % at 9.1 µM | 30% of 3,500 active;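 active = activation above its plate's cutoff, the mean activation of tested wells plus 3 SD, cut at about 7.9% in these data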
VP16 Luc act = GAL4-VP16 luciferase reporter activation, counter-screen for SMARCA2 (BRM) activator project, cell-based, pG5luc, luminescence, high throughput | activation, % at 9.1 µM | HEK293 GAL4-VP16 pG5luc reporter; scaled: DMSO wells 0%, SAHA wells 100% | 41% of 3,500 active | shares compounds with SMARCA2 act;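 active = activation above the solvent-only control well mean plus 3 SD, averaged across control plates, cut at about 5.2% in these data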
An asterisk follows results filed as active; · = not tested or not shown. This is a sample that favours compounds with a hit; in the whole collection about 2.8% have one here.

SMILES	KLK7 zymogen act	MsrA inh	SMARCA2 act	bovine MsrA act	SMARCA2 act conf	VP16 Luc act
O=C(COC(=O)c1ccc(Sc2ncn[nH]2)c([N+](=O)[O-])c1)Nc1ccc(Cl)c(Cl)c1	-0.4	·	-0.1	·	·	·
Cc1cc(C)cc(OCC(=O)Nc2cccc(-c3nc4ncccc4o3)c2)c1	-0.4	0.0	8.6*	-2.7	-0.7	1.5
CC(=O)Nc1sc2c(c1-c1nc3ccccc3s1)CN(C(C)C)CC2	-41.1	1.0	18.7*	-3.0	6.9	-1.1
CN(Cc1ccccc1)S(=O)(=O)c1ccc2[nH]c(=O)ccc2c1	-0.7	1.0	8.7*	1.4	-1.0	2.5
CCOC(=O)[C@@H]1CSCCS(=O)(=O)N1Cc1ccccc1	0.0	·	-0.6	·	·	·
CCOC(=O)C(C)Sc1nc2c(c(-c3cccs3)c1C#N)CCC2 (stereo not given)	-0.5	-0.6	0.1	-0.5	·	·
C[C@H]1COc2cc(N3CCC[C@@H]3CO)ccc2S(=O)(=O)N1	0.7	-1.3	-0.6	-3.3	·	·
Cc1ccc(NC(=O)C2CCCN(c3ncccn3)C2)cc1C (stereo not given)	0.1	0.5	15.0*	-1.3	6.9	7.0*
COc1ccc(/C=N/NC(=O)CN(C2=NS(=O)(=O)c3ccccc32)c2ccccc2)cc1OC	-0.2	1.0	8.1*	-3.1	6.1	0.6
N#Cc1cc2c(nc1SCC(N)=O)CCCCC2	1.9	-0.1	6.5	-1.4	·	·
O=C(Nc1cnc2sccn2c1=O)c1ccccc1Cl	-0.3	2.5	8.0*	-5.5	15.3*	11.3*
CCOC(=O)c1cccc(-c2c(-c3ccccc3)ncc3cc(OC)c(OC)cc23)c1	-0.4	0.2	11.5*	-3.5	10.9*	5.8*
COc1ccc(-c2cnc3c(NC=O)cc(-c4ccc(C(=O)N5CCOCC5)cc4)cn23)cc1OC	0.8	-0.5	12.3*	0.0	6.2	2.4
COc1ccc(S(=O)(=O)N(C)C[C@H]2OCCCC[C@H](C)Oc3ccc(N(C)C)cc3C(=O)N([C@H](C)CO)C[C@@H]2C)cc1	-0.7	1.2	-4.2	3.9	·	·
COc1ccc(C=NNC(=O)c2cc(-c3ccc(C)c(C)c3)n[nH]2)cc1OCc1ccccc1	1.3	·	-6.8	·	·	·
O=C(NCc1ccncc1)[C@@H]1CCCN1C(=O)[C@H]1CCCN1	0.0	-0.4	1.6	-1.7	·	·
CCN1CCCC1CNC(=O)C(=O)Nc1ccccc1 (stereo not given)	-0.1	-0.1	10.7*	-2.2	2.2	6.1*
CCc1sc(NC(=O)CN2CCOCC2)nc1-c1ccccc1	-0.4	0.4	8.7*	-0.1	-2.7	-1.9
Cc1ccc(F)c(S(=O)(=O)NC(=O)C2(C)CCN2C(=O)c2cccc3ccccc23)c1 (stereo not given)	0.1	-0.5	-4.5	-1.8	·	·
CCOc1ccc2nc(/N=C/c3c(C)[nH]n(-c4ccccc4)c3=O)sc2c1	0.0	-0.6	0.7	-4.4	·	·
Cc1ccc2nc(SCn3nnc4ccccc4c3=O)[nH]c2c1	-0.7	0.1	8.4*	0.9	8.1*	13.1*
C[C@@H]1CN([C@@H](C)CO)C(=O)CCCn2nncc2CO[C@H]1CN(C)Cc1ccc(O)cc1	0.6	-0.1	-4.6	·	·	·
Cc1ccc(/C=C/C(=O)c2ccc(O)cc2)cc1	0.4	1.9	2.5	-3.4	·	·
Cn1c(C(=O)OCC(=O)NCc2ccco2)cc2sccc21	-0.2	0.3	14.3*	-4.0	1.3	1.8
Nc1nc(SCC(=O)N2CCCc3ccccc32)[nH]c(=O)c1-c1ccccc1	0.9	0.4	10.6*	-2.8	-2.8	1.0
SMILES	KLK7 zymogen act	MsrA inh	SMARCA2 act	bovine MsrA act	SMARCA2 act conf	VP16 Luc act
COc1ccc(-c2nc(C#N)c(NCc3ccc(F)cc3)o2)cc1OC	-7.8	1.3	-0.3	1.7	·	·
Cc1ccc(CSCC(Nc2ccc(C(=O)O)cc2[N+](=O)[O-])C(=O)O)cc1 (stereo not given)	-0.5	0.6	9.0*	-1.6	0.3	-0.8
CC(=O)NC1C(=O)N=C(SCC(=O)NCc2ccccc2)NC1=O (stereo not given)	0.1	0.2	10.5*	-7.5	-0.6	1.9
COc1ccc(N)cc1CN1CCN(c2ncc(Cc3ccccc3)cn2)CC1	-0.5	0.8	-3.4	·	·	·
C=CS(=O)(=O)c1sc(Cl)c(N2CCOCC2)c1[N+](=O)[O-]	0.4	0.1	11.5*	-14.6	-8.5	4.1
Cc1ccc(/C=N/n2c(C3CCCCC3)n[nH]c2=S)s1	-0.5	1.4	-2.9	-4.8	·	·
Cc1ccc(NC(=O)c2ccc3snnc3c2)cc1	-0.2	-0.4	9.2*	-7.3	3.2	12.0*
CCOc1ccc2nc(/N=C/c3c(C)[nH]n(-c4ccc(C)cc4)c3=O)sc2c1	-0.2	0.1	10.7*	-4.8	2.3	6.5*
CCn1c(SCc2nc3ccccc3s2)nc2cc(S(=O)(=O)N3CCOCC3)ccc21	-0.2	0.2	10.1*	-2.0	2.7	4.3
CCCCCCCCN1C(=O)[C@H](CC(=O)NCCCN2CCCC2=O)C[C@@]2(C(=O)OC)CCCCC=C12	0.9	-0.7	-0.9	-0.8	·	·
COc1cccc(N=c2oc3ccc(OC)cc3cc2-c2nc3ccccc3[nH]2)c1	4.2	1.8	8.3*	-1.3	3.6	12.1*
O=c1c2ccccc2nnn1CSc1ccccc1F	-0.6	-0.5	11.2*	-3.8	4.5	13.5*
O=C(c1nn2c(C(F)(F)F)cc(-c3cccs3)nc2c1Cl)N1CCCc2ccccc21	-0.3	-0.1	1.9	-2.7	·	·
COc1ccc(CN(C)C(=O)C2CSC3(C)CCC(=O)N23)c(OC)c1 (stereo not given)	0.3	0.3	0.7	-0.1	·	·
CCOCCn1c(CN2CCCCC2)nc2c1c(=O)n(C)c(=O)n2C	-0.1	-0.2	8.1*	-3.6	0.4	-0.3
OC[C@@H]1CN(CCNc2ccccc2)C[C@H](n2cnc3c(NCc4ccncc4)ncnc32)O1	0.7	0.8	-5.2	-8.5	·	·
CCOc1ccc(Nc2nc(N)c([N+](=O)[O-])c(N3CCOCC3)n2)cc1	0.1	1.0	0.7	-5.5	·	·
CN1CCN(C(=O)c2cccc(-c3cnc4cnc(-c5ccccc5Oc5ccccc5)cn34)c2)CC1	-7.2	-0.8	9.5*	-0.3	1.4	1.9
COc1ccccc1/C=C\C=N\NC(=O)c1ccco1	0.6	1.7	3.8	-2.2	·	·
Cc1nc(N)sc1-c1csc(Nc2ncccn2)n1	-1.2	-0.8	56.2*	-2.4	106.4*	12.8*
Clc1ccc(CSc2nnc(-c3ccccn3)n2Cc2cccs2)cc1Cl	-0.1	0.6	5.6	-0.7	·	·
COc1ccc(NC(=O)N2CCC(N(C)CCC(C)C)CC2)cc1OC	0.0	·	6.0	·	·	·
Cc1nc2cc3nc(C)sc3cc2s1	-0.1	-1.0	9.0*	-2.8	8.7*	6.7*
